Screening results from PubChem BioAssay.
Vaccinia Venus – qHTS for Stage-Specific Inhibitors of Vaccinia Orthopoxvirus: Venus Reporter Primary qHTS | Vaccinia virus Venus reporter expression, fluorescence | Potency, µM (titrated, usually from 36.5 µM), without a hit: at the highest dose activity change, negative = inhibition, usual class: inhibitors | 0.46% of 330,000 active; calls by dose curve; tested in A549 cells; also: potency is read from the fitted curve at half-maximal effect; nearly all actives have a fitted effect of over 30% in size
MARV entry inh – qHTS for inhibitors of binding or entry into cells for Marburg Virus. 1.8% of 300,000 active. AID 540276, 2011. Marburg virus pseudotyped entry inhibition, cell reporter. Potency, µM (top dose mostly 37.8 µM), without a hit: at the highest dose activity change, negative = inhibition, hits mostly inhibitors; calls by dose curve; tested in HEK293 cells; also: potency is read from the fitted curve at half-maximal effect
HCV inh – qHTS Assay for Inhibitors of Hepatitis C Virus (HCV); Potency, µM (highest dose often 41.8 µM), inactives show at the highest dose activity change, negative = inhibition, usual class: inhibitors; 3.4% of 340,000 active; Huh7.5.1 HCVcc-Cre infection, luciferase reporter, 44 h; active = well fitted inhibition curve with a large enough effect; inconclusive = small, poorly fitted or top-dose-only effect, or another doubt; inactive = no such curve, though single readings can be large or run the other way; also: potency is read from the fitted curve at half-maximal effect
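HCVcc-Cre virus at an moi near 0.5 was added right after compound to cells cultured 4 h from seeding (1,000 cells/well). Luciferase activity was determined 44 h later, 15 min after substrate addition at RT.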
Lassa entry inh – qHTS for Inhibitors of binding or entry into cells for Lassa Virus; Lassa virus pseudotype entry inhibition, cell reporter; 1.2% of 300,000 active; Potency, µM (highest dose often 37.9 µM), for the others: at the highest dose activity change, negative = inhibition, most hits filed as inhibitors; calls by dose curve; tested in HEK293 cells; also: potency is read from the fitted curve at half-maximal effect; nearly all actives have a fitted effect of over 50% in size
HCMV inh – qHTS Assay for inhibitors of the human cytomegalovirus (HCMV); HFF cells, HCMV-luciferase reporter, 72 h; active compounds read low; activity change, negative = inhibition, % at 57.5 µM; 4.5% of 410,000 active; AID 1259415, 2018; in the data active = activity change below about -60%; inconclusive = no clear call, values can overlap the other calls; inactive = above about -39%
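HFF cells seeded 16 h at 37C, treated with compounds, infected with luciferase-reporter HCMV at MOI 1 PFU/cell; luciferase read at 72 h post infection, normalized to buffer-only and Salinomycin controls.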
VACV mCherry inh – qHTS for Stage-Specific Inhibitors of Vaccinia Orthopoxvirus: mCherry Reporter Primary qHTS; Vaccinia virus mCherry reporter infection, fluorescence; Potency, µM (series often up to 36.5 µM), inactives show at the top dose activity change, negative = inhibition, usual class: inhibitors; 0.63% of 310,000 active; calls by dose curve; tested in A549 cells; also: potency is read from the fitted curve at half-maximal effect; nearly all actives have a fitted effect of over 35% in size
Active calls of the source: *; i = inactive; ? = inconclusive; nt = not tested or not shown; [ ] = dose if it differs, or a comment. An excerpt weighted towards active compounds, which were near 7.8% of everything screened. % is scaled to controls: 0 for no effect and ±100 for the full control effect.

SMILES	Vaccinia Venus	MARV entry inh	HCV inh	Lassa entry inh	HCMV inh	VACV mCherry inh
COc1ccc(C(=O)NNC(=O)c2ccc3ccccc3n2)cc1	?	?	?	?	-88*	11µM*
O=C(Nc1ccc(F)c(Cl)c1)C1Cc2c(-c3ccco3)ccnc2O1 (stereo unspecified)	-4%	nt	nt	nt	?	18%
CC(=O)n1nc(-c2cccc(C)c2)nc1SCC(=O)Nc1ccccc1	nt	-2%	6%	?	-89*	nt
COc1ccccc1C(=O)Nc1cc(Cl)ccc1O	4%	-10%	?	-10%	30	nt
COc1ccc(-c2ccc3c(c2)S(=O)(=O)c2cccc(C(=O)NCCOc4ccccc4Cl)c2C3=O)cc1OC	7.9µM*	nt	?	nt	-98*	?
CC(=O)N1c2ccc(S(=O)(=O)N3CCCC(C(=O)Nc4cc(C)cc(C)c4)C3)cc2CC1C (stereo unspecified)	?	nt	-29%	nt	8	-20%
COc1ccc(-n2c(C)cc(C(=O)Cn3nc(C(=O)O)c4ccccc4c3=O)c2C)cc1	-12%	17%	-11%	9%	-33	-17%
O=C1C=C(Nc2ccccc2)c2ccccc2C1=O	7.9µM*	?	8.9µM*	7.1µM*	-64*	?
Cc1ccc(NC(=O)c2c(NC(=O)c3ccco3)sc3c2CCC(C(C)(C)C)C3)c(C)c1 (stereo unspecified)	-6%	-4%[46.1 µM]	nt	4%[46.1 µM]	-12	i
CCOc1cccc(/C=N/NC(=O)c2cc(C3CC3)[nH]n2)c1O	nt	nt	11µM*	nt	-90*	nt
O=S(=O)(NCCC1=CCCCC1)c1ccc(Br)cc1	-13%	9%	-2%	?	-73*	-9%
CC(=O)NC(c1cc(Cl)c2cccnc2c1O)C(C)C (stereo unspecified)	nt	nt	nt	nt	-98*	nt
CCOc1ccc(OCc2cccc(C(=O)N3CCOCC3)c2)cc1	nt	2%	-21%	nt	153	nt
Cc1cccc(Oc2sc(C(=O)c3ccccc3)c(N)c2C#N)c1	?	?	10µM*	1.6µM*	14	nt
O=S(=O)(c1ccc(NC(=S)N/N=C/c2c3ccccc3cc3ccccc23)cc1)N1CCOCC1	?	nt	2.8µM*	nt	-95*	-9%
C=CCOC(=O)N[C@H](c1cccc(C(F)(F)F)c1)C(C(C)=O)C(C)=O	nt	-5%[14.2 µM]	nt	nt	nt	nt
COc1c(C)cc(C(=O)C2CCCN(Cc3ccc(Oc4ncccn4)cc3)C2)cc1C (stereo unspecified)	nt	nt	?	nt	-83*	nt
COc1ccc(-n2nnnc2-c2ccccc2)cc1	-23%	-11%	-5%	-24%	-60*	?
Cc1cccc(NC(=O)Nc2nnc(N3CCCC3)s2)c1	-1%	?	nt	-20%[46.1 µM]	20	-3%
COc1cccc2c3c(c(C)nc12)CCN3c1ccccc1	-10%	?	?	-26%	-78*	-6%
Cc1cc(=O)n2[nH]c(-c3ccccc3)cc2n1	-12%	4%[46.1 µM]	-4%	17%	11	i
O=C(CSc1ccc(F)cc1)Nc1ccccc1Br	-1%	4%	-28%	0%	-61*	-14%
O=c1oc2ccccc2cc1-c1cn2cc(Cc3ccc(Br)cc3)sc2n1	-18%	?	nt	-1%[46.1 µM]	19	-19%
COc1ccc(N2CCN([C@H]3CC(=O)NC3=O)CC2)cc1	nt	-7%	nt	nt	nt	nt
O=C(Nc1ccc(S(=O)(=O)NCCc2ccccc2)cc1)c1ccco1	nt	12%	-15%	-18%	?	nt
SMILES	Vaccinia Venus	MARV entry inh	HCV inh	Lassa entry inh	HCMV inh	VACV mCherry inh
Cc1cc(-c2nnc(SCCC(=O)Nc3ccccc3)o2)no1	-10%	-18%	-12%	-5%	-85*	-20%
COc1ccc(-c2nn(-c3ccc(F)cc3F)c3c2cnc2ccc(F)cc23)cc1	-20%	nt	nt	0%[46.1 µM]	16	-25%
CCCCCn1c(CN2CCN(c3cccc(Cl)c3)CC2)nc2c1c(=O)n(C)c(=O)n2C	-24%	?	?	7%	-39	-6%
O=C(CNC(=O)c1cccs1)N/N=C/c1c(F)cccc1Cl	-14%	19%	5%	12%	-60*	i
Cc1ccc(S(=O)(=O)Nc2ccc3c(c2)C(=O)N([C@@H](C)CO)C[C@@H](C)[C@@H](CN(C)CC2CC2)OCCCC[C@@H](C)O3)cc1	-17%	nt	nt	nt	-9	-7%
O=C(OCc1cn([C@H]2CN(CC3CCCCC3)[C@@H](c3ccc(Cl)cc3)C[C@@H]2O)nn1)c1ccccc1	?	nt	nt	nt	-14	?
CCCn1nc(NC(=O)c2cccs2)c2cc3cc(OC)ccc3nc21	-11%	-9%	10µM*	?	-16	?
COC(=O)[C@@]12C[C@@H](CC(=O)NCCc3ccccc3OC)C(=O)N(CCc3ccc(OC)c(OC)c3)C1=CCC(C)(C)C2	?	nt	nt	nt	13	?
Cc1ccc(-c2nc3c4cnn(-c5cc(Cl)ccc5Cl)c4ncn3n2)cc1	-10%	?	nt	24%[46.1 µM]	-23	-12%
CCCCn1nnnc1C(C1CC1)N1CCN(C/C=C/c2ccccc2)CC1 (stereo unspecified)	-14%	nt	nt	nt	-10	-4%
CCCCn1nnc(NC(=S)NC(=O)c2ccc(OCC)c([N+](=O)[O-])c2)n1	1.3µM*	-6%	-30%	-17%	?	?
COc1cccc(CN2C(=O)NC(C)(C3CCN(Cc4cc(Cl)ccc4O)CC3)C2=O)c1OC (stereo unspecified)	-24%	nt	nt	nt	nt	-10%
O=C(c1ccc(Oc2ccc(C(F)(F)F)cc2[N+](=O)[O-])cc1)N1CCOCC1	-19%	?	-11%	?	-83*	?
COc1ccc(C2=C(C)C(=O)N(Cc3ccc(C(=O)NCc4cccc(C)c4)cc3)S2(=O)=O)cc1	-25%	nt	nt	?	-20	-18%
CCOc1ccc(-n2c(C)c(C(=O)O)c3cc(OC)ccc32)cc1	-7%	6.3µM*	2%	?	?	i
CCCCOc1ccccc1NC(=O)Cn1c(-c2nonc2N)nc2ccccc21	?	?	?	?	-78*	4µM*
Clc1ccc(CSc2nnc(Cn3cnc4ccccc43)o2)cc1	?	?	?	?	-81*	-27%
O=C(NNC(=S)NC(=O)c1ccc(Br)cc1)c1ccc([N+](=O)[O-])cc1	nt	nt	-18%	nt	62	nt
CCn1nc(C)c(CN2CCC3(CCC(CNC(=O)c4ccccc4)O3)CC2)c1C (stereo unspecified)	-6%	nt	nt	nt	nt	-6%
CCc1ccc2occ(CC(=O)Nc3c(C(=O)c4ccc(C)cc4)oc4ccccc34)c2c1	-10%	-13%[46.1 µM]	nt	-13%[46.1 µM]	6	2%
CCSc1nc(-c2cccs2)nc2ccccc12	-10%	-8%[46.1 µM]	4µM*	13%	-1	-18%
CCN1CCN(C(=O)c2cc(COc3ccc4ncccc4c3)on2)CC1	-18%	-19%[46.1 µM]	11µM*	nt	-82*	i
